Reference: PubChem BioAssay (Tox21)
Results filed as inconclusive are left out. Activity calls are given as the source filed them. Unless noted, the call rests on the fitted dose curve; in most records, active means well fitted curve in the direction sought with a large enough effect in the repeat runs; inconclusive means weak or mixed curves; inactive means no such curve, though single readings can be large; an effect the other way counts as inactive or inconclusive.

Key:
[1] = qHTS RealTime-Glo MT Cell Viability Assay in HEK293 cells - 0 hour (AID 1224880); further: top concentration of the series differs between compounds; nearly all actives have a fitted effect of over 45% in size
Method in brief: (§1)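 HEK293 + NanoLuc + prosubstrate, 600 cells/well; 5 h, 37 C/5% CO2; compound 23 nL in DMSO by pintool; 37 C; luminescence read at 0, 8, 16, 24, 32 and 40 h time points.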

[2] = A CellTox Green Cytotoxicity Assay to monitor cytotoxicity in HEK293 cells - 32 hour (AID 1224881); further: nearly all actives have a fitted effect of over 40% in size
Method in brief: (§2)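 Tox21 screen in HEK293: membrane-impermeant cyanine dye fluoresces on binding dead-cell DNA; compound pinned 5 h post-seeding, plates held at 37 C, signal read repeatedly through 40 h.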

[3] = A CellTox Green Cytotoxicity Assay to monitor cytotoxicity in HepG2 cells - 0 hour (AID 1224882); further: nearly all actives have a fitted effect of over 35% in size
Method in brief: (§3)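 Measurements at 0, 8, 16, 24, 32 and 40 h of treatment captured CellTox Green fluorescence in HepG2 cells that had been co-plated with reagent and preincubated 5 h at 37 C/5% CO2.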

[4] = A CellTox Green Cytotoxicity Assay to monitor cytotoxicity in HEK293 cells - 8 hour (AID 1224884); further: nearly all actives have a fitted effect of over 35% in size
Method in brief: as §2

[5] = qHTS RealTime-Glo MT Cell Viability Assay in HepG2 cells - 16 hour (AID 1224885); further: nearly all actives have a fitted effect of over 50% in size
Method in brief: (§4)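 Real-time, nonlytic viability: 600 HepG2 cells/well mixed with NanoLuc enzyme plus prosubstrate; 5 h settle, compound (DMSO) added by pintool; luminescence monitored over 40 h at 37 C.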

[6] = qHTS RealTime-Glo MT Cell Viability Assay in HEK293 cells - 24 hour (AID 1224886); further: top concentration of the series differs between compounds; nearly all actives have a fitted effect of over 50% in size
Method in brief: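 Cells + reagent dispensed (600 cells/well, HEK293) → 5 h at 37 C/5% CO2 → 23 nL compound in DMSO pinned → 40 h at 37 C → luminescence read at 0, 8, 16, 24, 32, 40 h.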

[7] = qHTS RealTime-Glo MT Cell Viability Assay in HEK293 cells - 8 hour (AID 1224887); further: top concentration of the series differs between compounds; nearly all actives have a fitted effect of over 50% in size
Method in brief: as §1

[8] = A CellTox Green Cytotoxicity Assay to monitor cytotoxicity in HEK293 cells - 16 hour (AID 1224888); further: nearly all actives have a fitted effect of over 35% in size
Method in brief: as §2

[9] = qHTS RealTime-Glo MT Cell Viability Assay in HepG2 cells - 0 hour (AID 1224889); further: nearly all actives have a fitted effect of over 50% in size
Method in brief: as §4

[10] = A CellTox Green Cytotoxicity Assay to monitor cytotoxicity in HepG2 cells - 8 hour (AID 1224890); further: nearly all actives have a fitted effect of over 45% in size
Method in brief: as §3

[11] = qHTS assay to identify small molecule antagonists of the estrogen receptor alpha (ER-alpha) signaling pathway using the BG1 cell line in the presence of 0.1 nM 17-beta-estradiol - cell viability counter screen (AID 1259241); further: nearly all actives have a fitted effect of over 40% in size
Method in brief: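 VM7Luc4E2 cells (endogenous ER-alpha, 4×ERE-luciferase), hormone-starved 5 days in charcoal-stripped FBS, were treated with compounds plus 0.1 nM 17beta-estradiol for 22 hr at 37C; viability read in same wells as CellTiter-Fluor live-cell protease fluorescence.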

[12] = qHTS assay to identify small molecule antagonists of the androgen receptor (AR) signaling pathway using the MDA cell line in the presence of 0.5 nM R1881 - cell viability counter screen (AID 1259242); further: nearly all actives have a fitted effect of over 45% in size
Method in brief: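 Concentration-response screen of compounds for toxicity in MDA-kb2 reporter cells: 16 hr at 37C with 0.5 nM R1881, endpoint live-cell protease fluorescence measured in the reporter wells.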

[13] = target: Androgen receptor (Homo sapiens) (UniProt P10275); assay: qHTS assay to identify small molecule antagonists of the androgen receptor (AR) signaling pathway using the MDA cell line in the presence of 0.5 nM R1881 (AID 1259243); further: nearly all actives have a fitted effect of over 50% in size
Sequence of Androgen receptor (Homo sapiens) (P10275 whole entry, looked up): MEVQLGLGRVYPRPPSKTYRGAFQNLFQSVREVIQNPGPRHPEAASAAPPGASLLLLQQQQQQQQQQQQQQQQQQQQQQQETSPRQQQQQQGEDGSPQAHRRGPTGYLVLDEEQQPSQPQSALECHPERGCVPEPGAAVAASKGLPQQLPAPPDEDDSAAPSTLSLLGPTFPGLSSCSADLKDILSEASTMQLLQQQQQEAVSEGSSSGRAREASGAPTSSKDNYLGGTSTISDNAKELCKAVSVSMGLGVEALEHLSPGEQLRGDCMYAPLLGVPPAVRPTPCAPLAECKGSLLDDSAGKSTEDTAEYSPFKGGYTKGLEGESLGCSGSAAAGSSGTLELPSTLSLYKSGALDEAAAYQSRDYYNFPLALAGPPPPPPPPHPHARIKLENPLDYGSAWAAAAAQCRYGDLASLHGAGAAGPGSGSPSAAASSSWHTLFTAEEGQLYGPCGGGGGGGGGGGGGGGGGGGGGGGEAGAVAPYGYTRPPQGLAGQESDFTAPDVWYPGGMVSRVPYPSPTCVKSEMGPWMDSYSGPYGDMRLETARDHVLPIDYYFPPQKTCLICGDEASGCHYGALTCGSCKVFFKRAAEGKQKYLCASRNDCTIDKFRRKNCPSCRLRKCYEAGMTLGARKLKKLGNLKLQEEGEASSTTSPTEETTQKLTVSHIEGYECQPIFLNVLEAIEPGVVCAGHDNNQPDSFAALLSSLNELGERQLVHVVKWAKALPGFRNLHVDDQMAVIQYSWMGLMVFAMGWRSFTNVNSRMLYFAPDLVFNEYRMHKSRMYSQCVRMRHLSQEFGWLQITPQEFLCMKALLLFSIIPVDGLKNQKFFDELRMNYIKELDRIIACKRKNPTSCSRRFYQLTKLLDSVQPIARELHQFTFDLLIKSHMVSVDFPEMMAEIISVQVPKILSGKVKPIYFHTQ
Method in brief: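 With R1881 held at 0.5 nM (final), compound effects on MMTV-luciferase expression in MDA-kb2 cells were scored by luminescence after a 16 hr, 37C incubation.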

[14] = target: Estrogen receptor (Homo sapiens) (UniProt P03372); assay: qHTS assay to identify small molecule antagonists of the estrogen receptor alpha (ER-alpha) signaling pathway using the BG1 cell line in the presence of 0.1 nM 17-beta-estradiol (AID 1259244); further: nearly all actives have a fitted effect of over 50% in size
Sequence of Estrogen receptor (Homo sapiens) (P03372 whole entry, looked up): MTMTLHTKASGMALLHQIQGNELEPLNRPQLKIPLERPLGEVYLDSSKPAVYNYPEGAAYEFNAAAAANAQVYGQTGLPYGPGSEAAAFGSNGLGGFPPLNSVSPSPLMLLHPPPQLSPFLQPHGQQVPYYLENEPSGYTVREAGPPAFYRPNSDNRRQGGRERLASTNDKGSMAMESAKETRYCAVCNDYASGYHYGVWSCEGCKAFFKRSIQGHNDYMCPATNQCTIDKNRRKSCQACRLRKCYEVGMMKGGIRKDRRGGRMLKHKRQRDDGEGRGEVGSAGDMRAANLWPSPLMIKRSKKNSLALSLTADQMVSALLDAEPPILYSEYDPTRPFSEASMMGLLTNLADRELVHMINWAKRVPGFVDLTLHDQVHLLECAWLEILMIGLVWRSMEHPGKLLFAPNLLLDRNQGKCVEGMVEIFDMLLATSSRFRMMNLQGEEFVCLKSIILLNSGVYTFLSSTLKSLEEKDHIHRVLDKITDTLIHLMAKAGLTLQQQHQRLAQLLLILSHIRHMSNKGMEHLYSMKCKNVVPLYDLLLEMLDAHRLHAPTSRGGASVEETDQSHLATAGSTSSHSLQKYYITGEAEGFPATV
Method in brief: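 Compounds were tested against 0.1 nM (final) 17beta-estradiol in VM7Luc4E2 cells, which express full-length ER-alpha and an ERE-luciferase reporter; luminescence was recorded following 22 h exposure.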

[15] = qHTS assay to identify small molecule HDAC inhibitors (AID 1259364);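 further: wild-type HCT-116 cells with endogenous class I/II HDAC activity; top concentration of the series differs between compounds; nearly all actives have a fitted effect of over 45% in size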
Method in brief: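 Screening used wild-type human colon HCT-116 cells incubated overnight, dosed with compounds for 2 hours, and assayed with a homogeneous luminogenic HDAC I/II reagent for 30 minutes at room temperature.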

[16] = qHTS assay to identify small molecule HDAC inhibitors - cell viability counter screen (AID 1259365)
Method in brief: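 Wild-type HCT-116 cells were seeded at 1,500 per well, incubated overnight at 37 C, then exposed to compounds in DMSO for 2hr. Viability was read by CellTiter-Glo luminescence after 30min at room temperature.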

[17] = qHTS assay to identify small molecule agonists of the sonic hedgehog signaling (Shh) pathway - cell viability counter screen (AID 1259366); further: nearly all actives have a fitted effect of over 50% in size
Method in brief: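 NIH/3T3-derived 3T3 Gli1-Luc cells (stable Gli1-responsive firefly luciferase reporter) were seeded, rested 4 hr at 37 C/5% CO2, then exposed to compounds in DMSO for 24 hr; viability was read by CellTiter-Fluor fluorescence in the same wells.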

[18] = A CellTox Green Cytotoxicity Assay to monitor cytotoxicity in HepG2 cells - 32 hour (AID 1224883); further: nearly all actives have a fitted effect of over 50% in size
Method in brief: as §3

[19] = qHTS assay to identify small molecule antagonists of the sonic hedgehog signaling (Shh) pathway - cell viability counter screen (AID 1259367); further: nearly all actives have a fitted effect of over 55% in size
Method in brief: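 Conditioned medium drove Shh signaling in 3T3 Gli1-Luc cells exposed to compounds at 37C and 5% CO2. Viability was determined from CellTiter-Fluor fluorescence, with reagent incubated 1 hr after 23 hr of treatment.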

[20] = qHTS assay to identify small molecule phospholipidosis (PLD) inducers (AID 1259344; active means well fitted curve in the direction sought with a large enough effect; an effect the other way counts as inactive or inconclusive)
Method in brief: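 After 4 h attachment on collagen I, HepG2 cells were dosed with compound alongside LipidTOX Red, kept 24 h at 37 C, fixed, and imaged for lamellar phospholipid pits.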
On the % scale 0 is the no-effect control and ±100 the full control effect.

CC(C)(C)c1nnc(NS(=O)(=O)c2ccc(N)cc2)s1
inactive: Potency [1] | Potency [2] | outcome [3] | Potency [4] | outcome [5] | Potency [6] | Potency [7] | outcome [8] | Potency [9] | outcome [10] | Potency [11] | outcome [12] | Potency [13] | Potency [14] | Potency [15] | outcome [16] | Potency [17]

COc1ccc(Br)c(C)c1
inactive: Potency [1] | Potency [2] | outcome [3] | Potency [18] | Potency [4] | outcome [5] | Potency [6] | Potency [7] | outcome [8] | Potency [9] | outcome [10] | Potency [11] | Potency [15] | outcome [16] | Potency [17] | Potency [19]

Cc1cccc(C)c1NC(=O)c1ccccc1C(=O)O
inactive: Potency [1] | Potency [2] | outcome [3] | Potency [4] | outcome [5] | Potency [6] | Potency [7] | outcome [8] | Potency [9] | outcome [10] | Potency [11] | outcome [12] | Potency [13] | Potency [14] | outcome [20] | Potency [15] | outcome [16] | Potency [17] | Potency [19]

Cc1[nH]cnc1-c1ccc(Cl)cc1
inactive: Potency [1] | Potency [2] | outcome [3] | Potency [18] | outcome [5] | Potency [6] | Potency [7] | outcome [8] | Potency [9] | outcome [10] | Potency [11] | Potency [14] | Potency [15] | outcome [16] | Potency [17] | Potency [19]

COC(=O)[C@@H]1[C@H]2C[C@H]3c4[nH]c5ccccc5c4CCN3C[C@@H]2CC[C@@H]1O
inactive: Potency [1] | Potency [2] | outcome [3] | Potency [18] | outcome [5] | Potency [6] | Potency [7] | outcome [8] | Potency [9] | outcome [10] | Potency [11] | outcome [12] | Potency [14] | outcome [20] | Potency [15] | outcome [16] | Potency [17]

NS(=O)(=O)c1ccc(NC(=O)CCC(=O)O)cc1
inactive: Potency [1] | Potency [2] | outcome [3] | Potency [18] | outcome [5] | Potency [6] | Potency [7] | outcome [8] | Potency [9] | outcome [10] | Potency [11] | outcome [12] | Potency [14] | outcome [20] | Potency [15] | outcome [16] | Potency [17]

CNS(=O)(=O)CCc1ccc2[nH]cc(C3CCN(C)CC3)c2c1
inactive: Potency [1] | Potency [2] | outcome [3] | outcome [5] | Potency [6] | Potency [7] | outcome [8] | Potency [9] | outcome [10] | Potency [11] | outcome [12] | Potency [14] | outcome [20] | Potency [15] | outcome [16] | Potency [17]

COCCOCCOCCOCCO
inactive: Potency [1] | Potency [2] | outcome [3] | Potency [4] | outcome [5] | Potency [6] | Potency [7] | outcome [8] | Potency [9] | outcome [10] | Potency [11] | outcome [12] | Potency [13] | Potency [14] | Potency [15] | outcome [16] | Potency [17] | Potency [19]

CC(C)NCC(O)COc1cccc2[nH]ccc12 (stereo not drawn)
inactive: Potency [1] | Potency [2] | outcome [3] | Potency [4] | outcome [5] | Potency [6] | Potency [7] | outcome [8] | Potency [9] | outcome [10] | Potency [11] | outcome [12] | Potency [13] | outcome [20] | Potency [15] | outcome [16] | Potency [17] | Potency [19]

O=C1c2ccccc2C(=O)C1c1ccccc1
inactive: Potency [1] | Potency [2] | outcome [3] | Potency [4] | outcome [5] | Potency [6] | Potency [7] | outcome [8] | Potency [9] | outcome [10] | Potency [11] | outcome [12] | Potency [14] | outcome [20] | Potency [15] | outcome [16] | Potency [17]

Oc1cn2c(n1)Nc1ccc(Cl)c(Cl)c1C2
inactive: activity change, negative = cytotoxicity [1] -2.73% [at 15.8 µM] | cytotoxicity increase [2] -4.2% [at 15.8 µM] | cytotoxicity [3] 3.67% [at 15.8 µM] | cytotoxicity increase [4] 1.16% [at 15.8 µM] | activity change, negative = cytotoxic [5] 1.52% [at 15.8 µM] | activity change, negative = cytotoxicity [6] 2% [at 15.8 µM] | activity change, negative = cytotoxicity [7] 1.19% [at 15.8 µM] | activity change [8] -3.07% [at 15.8 µM] | activity change, negative = cytotoxicity [9] -2.51% [at 15.8 µM] | cytotoxicity increase [10] -5.9% [at 15.8 µM] | activity change, negative = cytotoxicity [11] 0.999% [at 19 µM] | activity, negative = inhibition [13] 16.6% [at 19 µM] | activity change, negative = inhibition [14] -26.8% [at 19 µM] | outcome [20] | activity change, negative = inhibition [15] -1.7% [at 19 µM] | activity change, negative = cytotoxicity [16] 1.3% [at 19 µM] | viability change, negative = cytotoxic [17] 3.75% [at 19 µM] | viability change, negative = cytotoxic [19] -4.16% [at 19 µM]

Cc1ccc(S(=O)(=O)O)c(C)c1
inactive: Potency [1] | Potency [2] | outcome [3] | outcome [5] | Potency [6] | Potency [7] | outcome [8] | Potency [9] | outcome [10] | Potency [11] | Potency [14] | Potency [15] | outcome [16] | Potency [17] | Potency [19]

CCC(C)NC(N)=O (stereo not drawn)
inactive: Potency [1] | Potency [2] | outcome [3] | Potency [4] | outcome [5] | Potency [6] | Potency [7] | outcome [8] | Potency [9] | outcome [10] | Potency [11] | Potency [13] | Potency [14] | Potency [15] | outcome [16] | Potency [17]

CC(CO)c1ccccc1 (stereo not drawn)
inactive: Potency [1] | Potency [2] | Potency [18] | Potency [4] | outcome [5] | Potency [6] | Potency [7] | outcome [8] | Potency [9] | outcome [10] | Potency [11] | outcome [12] | Potency [13] | Potency [14] | Potency [15] | outcome [16] | Potency [17] | Potency [19]
